# Assay results: PMC12864922, “TDP-43 directly inhibits mRNA accumulation in neurites through modulation of mRNA stability”
# Over roughly 9,900 sequences, “r (bound/input frequency ratio)” has its median near 0.7; the highest 2% begin near 6.5. This excerpt belongs to a sample that is enriched for the highest values.
# B1: ENSMUSG00000031028.95|Tub (ssRNA)
# RNA: GGGAGUUCUACAGUCCGACGAUCGCUUCGAUAUCCGCAUGCUAGGUGGUCAGCAGAAAGCACUCCCACUUCAAAAGGGCCCAUUAGGCCCAAAGGGGGUUAGGAGUGGUAGGGAUAGGUGCGUGGCAGGUCCCUGCUAGGAUUGCAGGGGCCUGGCCAUGUGUAUUAGCUGGAGGCUUAGAAUGCUAGCUCAUUUGUUGCUACAGAUUUGCCCAGUGCUUGCACACGUAAGAACCCAGCUCUCAAGGCCAAAUAUCUGAGUGGAUGGGGAUGAUAGGAGUCAUCCAGUAGACUCCCUACAUCACUCUUGCGGUCGCACUAGUGUGGAAUUCUCGGGUGUCAAGG
# B2: ENSMUSG00000029028.207|Lrrc47 (ssRNA)
# RNA: GGGAGUUCUACAGUCCGACGAUCGCUUCGAUAUCCGCAUGCUAGUCCUAAGGACCCAGCAGCUGCACAGAGGACUUGGUGGCCCCGUGCCUUGCCAUCUGGCUGAGAAGAGAACCAGACCCUCAGCCUUCCCCCUCGACACCUUCUCGUUGGUGACCUCUGACCUUAAAGGACCAUUUCUACCUUCUGUAAAAGAACACCUGUUUGGGGUUGCGUGCGGCUUUCAUCCUAAGGCCGUGCGAGAGCCGUUAGCUGUCAGAACUAGUGAAGCUCCAGGCUCCUCGUGGCAGACCCUGGACAACGCCUCUUGCGGUCGCACUAGUGUGGAAUUCUCGGGUGUCAAGG
# B3: ENSMUSG00000022095.259|Fam160b2 (ssRNA)
# RNA: GGGAGUUCUACAGUCCGACGAUCGCUUCGAUAUCCGCAUGCUAGAGAGAGCGAGCUAUGAAUGAAUGUGAGUGUGUGUGUGUGUGUGUGUGUGUGAGAGAGAGAGAGAGAGAGCGAGCUAUGAAUGAAUGUGAGUGUGUGUGUGUGUGUGUGUGAGAGAGAGAGAGAGAGAGAGAGAGCUGUGAGUACACAUGGGUGCUGGUGUGGGACAGGAGCAGAUCUUGGUGGAGUGGGUCUACACUUGAGAUUUGUACUCGUUUGAGAGGCUGGGCAAUACUCAAUGCACUUUGGCAUUUGCAUGGUGCUCUUGCGGUCGCACUAGUGUGGAAUUCUCGGGUGUCAAGG
# B4: ENSMUSG00000022095.264|Fam160b2 (ssRNA)
# RNA: GGGAGUUCUACAGUCCGACGAUCGCUUCGAUAUCCGCAUGCUAUGUGUGUGUGUGUGUGUGUGUGAGAGAGAGAGAGAGAGAGCGAGCUAUGAAUGAAUGUGAGUGUGUGUGUGUGUGUGUGUGAGAGAGAGAGAGAGAGAGAGAGAGCUGUGAGUACACAUGGGUGCUGGUGUGGGACAGGAGCAGAUCUUGGUGGAGUGGGUCUACACUUGAGAUUUGUACUCGUUUGAGAGGCUGGGCAAUACUCAAUGCACUUUGGCAUUUGCAUGGUGUCUUCACAACAGCACAGCAAUAAACAUUGUCUCUUGCGGUCGCACUAGUGUGGAAUUCUCGGGUGUCAAGG
# B5: ENSMUSG00000022095.260|Fam160b2 (ssRNA)
# RNA: GGGAGUUCUACAGUCCGACGAUCGCUUCGAUAUCCGCAUGCUAGCGAGCUAUGAAUGAAUGUGAGUGUGUGUGUGUGUGUGUGUGUGUGAGAGAGAGAGAGAGAGAGCGAGCUAUGAAUGAAUGUGAGUGUGUGUGUGUGUGUGUGUGAGAGAGAGAGAGAGAGAGAGAGAGCUGUGAGUACACAUGGGUGCUGGUGUGGGACAGGAGCAGAUCUUGGUGGAGUGGGUCUACACUUGAGAUUUGUACUCGUUUGAGAGGCUGGGCAAUACUCAAUGCACUUUGGCAUUUGCAUGGUGUCUUCACUCUUGCGGUCGCACUAGUGUGGAAUUCUCGGGUGUCAAGG
# B6: ENSMUSG00000022095.258|Fam160b2 (ssRNA)
# RNA: GGGAGUUCUACAGUCCGACGAUCGCUUCGAUAUCCGCAUGCUAGUGAGAGAGAGAGCGAGCUAUGAAUGAAUGUGAGUGUGUGUGUGUGUGUGUGUGUGUGAGAGAGAGAGAGAGAGAGCGAGCUAUGAAUGAAUGUGAGUGUGUGUGUGUGUGUGUGUGAGAGAGAGAGAGAGAGAGAGAGAGCUGUGAGUACACAUGGGUGCUGGUGUGGGACAGGAGCAGAUCUUGGUGGAGUGGGUCUACACUUGAGAUUUGUACUCGUUUGAGAGGCUGGGCAAUACUCAAUGCACUUUGGCAUUUGCCUCUUGCGGUCGCACUAGUGUGGAAUUCUCGGGUGUCAAGG
# B7: ENSMUSG00000022095.266|Fam160b2 (ssRNA)
# RNA: GGGAGUUCUACAGUCCGACGAUCGCUUCGAUAUCCGCAUGCUAUGUGUGUGUGAGAGAGAGAGAGAGAGAGCGAGCUAUGAAUGAAUGUGAGUGUGUGUGUGUGUGUGUGUGAGAGAGAGAGAGAGAGAGAGAGAGCUGUGAGUACACAUGGGUGCUGGUGUGGGACAGGAGCAGAUCUUGGUGGAGUGGGUCUACACUUGAGAUUUGUACUCGUUUGAGAGGCUGGGCAAUACUCAAUGCACUUUGGCAUUUGCAUGGUGUCUUCACAACAGCACAGCAAUAAACAUUGUGAUUGUGUGGACCUCUUGCGGUCGCACUAGUGUGGAAUUCUCGGGUGUCAAGG
# B8: ENSMUSG00000022095.265|Fam160b2 (ssRNA)
# RNA: GGGAGUUCUACAGUCCGACGAUCGCUUCGAUAUCCGCAUGCUAUGUGUGUGUGUGUGUGAGAGAGAGAGAGAGAGAGCGAGCUAUGAAUGAAUGUGAGUGUGUGUGUGUGUGUGUGUGAGAGAGAGAGAGAGAGAGAGAGAGCUGUGAGUACACAUGGGUGCUGGUGUGGGACAGGAGCAGAUCUUGGUGGAGUGGGUCUACACUUGAGAUUUGUACUCGUUUGAGAGGCUGGGCAAUACUCAAUGCACUUUGGCAUUUGCAUGGUGUCUUCACAACAGCACAGCAAUAAACAUUGUGAUUGUCUCUUGCGGUCGCACUAGUGUGGAAUUCUCGGGUGUCAAGG
# B9: ENSMUSG00000022095.262|Fam160b2 (ssRNA)
# RNA: GGGAGUUCUACAGUCCGACGAUCGCUUCGAUAUCCGCAUGCUAUGAAUGUGAGUGUGUGUGUGUGUGUGUGUGUGUGAGAGAGAGAGAGAGAGAGCGAGCUAUGAAUGAAUGUGAGUGUGUGUGUGUGUGUGUGUGAGAGAGAGAGAGAGAGAGAGAGAGCUGUGAGUACACAUGGGUGCUGGUGUGGGACAGGAGCAGAUCUUGGUGGAGUGGGUCUACACUUGAGAUUUGUACUCGUUUGAGAGGCUGGGCAAUACUCAAUGCACUUUGGCAUUUGCAUGGUGUCUUCACAACAGCACAGCCUCUUGCGGUCGCACUAGUGUGGAAUUCUCGGGUGUCAAGG
# B10: ENSMUSG00000022095.265|Fam160b2|1:16;55:75;122:126 (ssRNA)
# RNA: GGGAGUUCUACAGUCCGACGAUCGCUUCGAUAUCCGCAUGCUAACACACACACACACACAGAGAGAGAGAGAGAGAGCGAGCUAUGAAUGAAUGUGACACACACACACACACACACACAGAGAGAGAGAGAGAGAGAGAGAGCUGUGAGUACACAUGGGUGCUGCACACGGACAGGAGCAGAUCUUGGUGGAGUGGGUCUACACUUGAGAUUUGUACUCGUUUGAGAGGCUGGGCAAUACUCAAUGCACUUUGGCAUUUGCAUGGUGUCUUCACAACAGCACAGCAAUAAACAUUGUGAUUGUCUCUUGCGGUCGCACUAGUGUGGAAUUCUCGGGUGUCAAGG
# B11: ENSMUSG00000022095.267|Fam160b2 (ssRNA)
# RNA: GGGAGUUCUACAGUCCGACGAUCGCUUCGAUAUCCGCAUGCUAUGUGAGAGAGAGAGAGAGAGAGCGAGCUAUGAAUGAAUGUGAGUGUGUGUGUGUGUGUGUGUGAGAGAGAGAGAGAGAGAGAGAGAGCUGUGAGUACACAUGGGUGCUGGUGUGGGACAGGAGCAGAUCUUGGUGGAGUGGGUCUACACUUGAGAUUUGUACUCGUUUGAGAGGCUGGGCAAUACUCAAUGCACUUUGGCAUUUGCAUGGUGUCUUCACAACAGCACAGCAAUAAACAUUGUGAUUGUGUGGACAUGCUGCUCUUGCGGUCGCACUAGUGUGGAAUUCUCGGGUGUCAAGG
# B12: ENSMUSG00000032194.73|Kank2|146:150 (ssRNA)
# RNA: GGGAGUUCUACAGUCCGACGAUCGCUUCGAUAUCCGCAUGCUAUUUGAAUGUCACUGGAAUGUUACAGUGUCUAUUGUCUCCUCAUCUUUACAGCAGGUCUCCACAAAGCCUGCUCACCACCCUUUGUCACCUCAUUUCAUUGUCUAGUGUACAAUAGGGUCUUGUCCACUGCCCUCCACCUCCAGACACACACUUCAGGGCCUGGGGUGUCUCUUGUGAUUGCUUUACAGAAUAAGAUUGCCGUACCUUAGCCGCCUGCCUCCAGUCAGAAAGCAGUGUUUUCAUUUGCCUUUUUCCUUUCUCUCUUGCGGUCGCACUAGUGUGGAAUUCUCGGGUGUCAAGG
# B13: ENSMUSG00000058297.497|Spock2|151:155 (ssRNA)
# RNA: GGGAGUUCUACAGUCCGACGAUCGCUUCGAUAUCCGCAUGCUAGGUUGGAGAGAGUAAAUGUGCCUUGAGAGACCACUCAGAGGUCCCAGGAGGAACGGGGGCGGGGCUUAGCCUGGGAGUUCUGGCAGGAGGCAAAGUUGGUGAGAGUCCUGGGACAUCUUACCCCCAGUGUUCCACAGGAGUCGUGACCACCACACAUGGGUGGGCACAGGUCUGCCUUGCUCCAGCCCCCUCCCUUGGUUUCUGUUGGUACCCAUUUGGCUUUUAUCUGCUUUCUGCUUCACCACUAAGUGCGUAGGUGGCUCUUGCGGUCGCACUAGUGUGGAAUUCUCGGGUGUCAAGG
# Target: TDP-43 (Homo sapiens, UniProt Q13148 1-414)
# Assay: RNA Bind-n-Seq with designed 260-mer pool; 25 mM Tris-HCl, 150 mM KCl, 3 mM MgCl2, BSA (printed 500 mg/mL), 20 units/mL SUPERase IN; pH not stated; 500 nM RNA pool, 1 h, 4 C; TDP-43 5, 50, 500 nM; high values mean tight binding
# Conditions: protein: recombinant; tags: SBP (GST cleaved off with PreScission; pGEX-GST-SBP)
# Method in brief: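 An in vitro-transcribed pool of 260-nt 3′ UTR oligos (500 nM) was incubated for 1 h at 4 °C with recombinant SBP-tagged TDP-43 at 5, 50 or 500 nM held on streptavidin beads. The buffer contained 25 mM Tris-HCl, 150 mM KCl, 3 mM MgCl2, BSA and SUPERase IN. Biotin-eluted bound RNA was sequenced, and binding, R, is each oligo's normalized read abundance in the bound sample over that in input.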
# TDP-43, sequence (Q13148 whole entry): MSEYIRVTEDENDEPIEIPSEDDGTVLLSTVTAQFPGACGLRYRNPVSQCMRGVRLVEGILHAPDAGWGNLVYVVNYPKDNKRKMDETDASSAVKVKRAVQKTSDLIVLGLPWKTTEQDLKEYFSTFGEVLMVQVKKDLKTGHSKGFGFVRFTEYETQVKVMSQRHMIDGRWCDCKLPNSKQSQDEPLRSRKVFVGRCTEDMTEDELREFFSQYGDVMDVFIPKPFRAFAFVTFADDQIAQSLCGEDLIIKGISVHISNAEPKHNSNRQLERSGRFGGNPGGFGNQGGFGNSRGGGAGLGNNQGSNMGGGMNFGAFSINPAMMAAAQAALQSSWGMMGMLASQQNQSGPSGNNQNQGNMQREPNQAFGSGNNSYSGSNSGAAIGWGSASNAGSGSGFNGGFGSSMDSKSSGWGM
row,Binder,binding signal
1,B1,1.54 R (bound/input frequency ratio)
2,B2,0.453 R (bound/input frequency ratio)
3,B3,5.88 R (bound/input frequency ratio)
4,B4,5.78 R (bound/input frequency ratio)
5,B5,7.36 R (bound/input frequency ratio)
6,B6,4.34 R (bound/input frequency ratio)
7,B7,7.33 R (bound/input frequency ratio)
8,B8,4.76 R (bound/input frequency ratio)
9,B9,9.41 R (bound/input frequency ratio)
10,B10,5.93 R (bound/input frequency ratio)
11,B11,5.01 R (bound/input frequency ratio)
12,B12,1.55 R (bound/input frequency ratio)
13,B13,2.24 R (bound/input frequency ratio)
